Screens as filed in PubChem.
Sampled rows, rich in hits. Any-hit rate of the full collection: about 16%.
uPA surface inh: qHTS for Inhibitors of Cell Surface uPA Generation; 330,000 tested, 0.31% active; cell surface uPA generation assay, qHTS; AID 540303, 2011; Potency, µM (doses to about 38.3 µM), for inactives: at the highest dose activity change, negative = inhibition, hits mostly inhibitors; active means well fitted inhibition curve with a large enough effect; inconclusive means small, poorly fitted or top-dose-only effect; inactive means no such curve, though single readings can be large or run the other way; tested in mouse RAW 264.7 cells; further: potency means the concentration at half of the fitted maximal effect; on the % scale 0 is the no-effect control and ±100 the full control effect; nearly all actives have a fitted effect of over 55% in size
TDP1 inh: qHTS Assay for Inhibitors of Tyrosyl-DNA Phosphodiesterase (TDP1). Tyrosyl-DNA phosphodiesterase 1 (Homo sapiens), Q9NUW8. recombinant TDP1, AlphaScreen DNA substrate cleavage. Potency, µM (doses to about 130 µM), for the others: top-dose activity change, negative = inhibition, most hits filed as inhibitors. 350,000 tested, 0.28% active. AID 485290, 2010; further: potency means the concentration at half of the fitted maximal effect; on the % scale 0 is the no-effect control and ±100 the full control effect; nearly all actives have a fitted effect of over 40% in size
Target sequence (Q9NUW8 whole entry, looked up): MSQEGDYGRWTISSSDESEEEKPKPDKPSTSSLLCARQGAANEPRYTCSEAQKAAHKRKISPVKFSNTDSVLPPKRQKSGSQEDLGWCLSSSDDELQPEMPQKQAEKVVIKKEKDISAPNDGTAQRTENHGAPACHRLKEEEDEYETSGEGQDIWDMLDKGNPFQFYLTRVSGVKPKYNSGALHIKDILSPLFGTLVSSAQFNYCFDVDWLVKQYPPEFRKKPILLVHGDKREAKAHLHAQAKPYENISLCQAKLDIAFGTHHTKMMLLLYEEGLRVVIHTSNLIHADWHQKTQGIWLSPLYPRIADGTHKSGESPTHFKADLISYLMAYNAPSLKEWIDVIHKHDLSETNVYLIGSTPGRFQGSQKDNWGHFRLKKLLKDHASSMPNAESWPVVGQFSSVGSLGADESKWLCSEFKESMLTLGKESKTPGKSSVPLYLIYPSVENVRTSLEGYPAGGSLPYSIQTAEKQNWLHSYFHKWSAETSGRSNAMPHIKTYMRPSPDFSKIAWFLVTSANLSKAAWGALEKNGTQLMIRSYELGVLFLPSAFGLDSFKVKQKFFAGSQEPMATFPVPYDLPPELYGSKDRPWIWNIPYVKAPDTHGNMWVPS
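Enzyme-compound mixtures sat 15 min at room temperature, followed by a 5 min reaction with 15 nM final substrate and 10 min with AlphaScreen beads. Recombinant human Tdp1 was used at 1 nM final.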
DT40 TDP1 no CPT: qHTS for Inhibitors of human tyrosyl-DNA phosphodiesterase 1 (TDP1): qHTS in cells in absence of CPT; DT40 Tdp1-/- hTDP1 cells, no CPT, ATP luminescence, 48 h; Potency, µM (top dose mostly 46.2 µM), inactives show at the top dose activity change, negative = growth inhibition, hits mostly inhibitors; 420,000 tested, 15% active; further: potency means the concentration at half of the fitted maximal effect; on the % scale 0 is the no-effect control and ±100 the full control effect; nearly all actives have a fitted effect of over 55% in size
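Luminescent ATP content (CellTiter-Glo) served as the growth readout. Knockout chicken DT40 cells expressing human TDP1 were exposed to compounds without camptothecin for a minimum 48 hr at 37 °C.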
TDP1 cell CPT: qHTS for Inhibitors of human tyrosyl-DNA phosphodiesterase 1 (TDP1): qHTS in cells in presence of CPT. chicken DT40 Tdp1-/-;hTDP1 cells + 20 nM CPT, ATP luminescence, 48 h. Potency, µM (series often up to 46.2 µM), for inactives: at the highest dose activity change, negative = growth inhibition, usual class: inhibitors. 420,000 tested, 12% active. AID 686979, 2013; further: potency means the concentration at half of the fitted maximal effect; on the % scale 0 is the no-effect control and ±100 the full control effect; nearly all actives have a fitted effect of over 55% in size
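Cell growth measured by CellTiter-Glo luminescence after a minimum 48 h, 37 C compound exposure with 20 nM CPT in Tdp1-knockout DT40 cells stably expressing hTDP1, seeded 400/well; qHTS titration format.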
miR-21 act: qHTS Assay for Modulators of miRNAs and/orActivators of miR-21; HeLa miR-21 FLuc reporter, luciferase, 48 h; Potency, µM (series often up to 38.3 µM), without a hit: at the highest dose activity change, positive = activation, actives largely listed as activators; 340,000 tested, under 10 active;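 further: % of control where 0% means no effect; miR-21 action dims this reporter so a rising signal means less miR-21 action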
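HeLa miR-21-FLuc reporter line, endogenous miR-21; 2000 cells/well in DMEM/10% FBS; compound titration up to ~40uM final, 48 h, 37 degree Celsius; luciferase detection reagent, 15 min lysis, CCD luminescence.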
Numbers without * were called inactive; ? = inconclusive; · = not tested or not shown; [ ] = another dose, or the depositor's remark. Unless noted, the call rests on the fitted dose curve; in most records, active means well fitted curve in the direction sought with a large enough effect; inconclusive means small, poorly fitted or top-dose-only effect, or another doubt; inactive means no such curve, though single readings can be large; an effect the other way counts as inactive or inconclusive.

SMILES	uPA surface inh	TDP1 inh	DT40 TDP1 no CPT	TDP1 cell CPT	miR-21 act
CC1=C(C(=O)OCc2ccc3c(c2)OCO3)C(c2ccc(Cl)cc2)NC(=O)N1 (stereo unspecified)	?	6.1%	2.91µM*	2.31µM*	?
O=C(NCc1ccccc1)c1ccc(CSc2nc3cccnc3n2Cc2cccc(F)c2)cc1	·	5.0%	10.3µM*	13µM*	-1.0%
CSc1nc(SCCN(C)C)c2c3c(sc2n1)COC(C)(C)C3	-3.6%	7.1%	18.4µM*	?	-11.8%
CCCn1c2ccc(F)cc2c2nnc(SCCN(CC)CC)nc21	·	0.0%	?	?	-8.8%
COc1cc2c(cc1OC)CN(C(=O)/C=C/c1cccs1)CC2	3.16µM*	2.4%	1.03µM*	1.46µM*	18.2%
Cc1ccccc1S(=O)(=O)Cc1ccc(C(=O)N2CC(C)CC(C)C2)o1 (stereo unspecified)	11.1%	6.5%	?	?	11.9%
COc1ccc(N2CCN(c3nc4ccccn4c(=O)c3/C=C(\C#N)S(=O)(=O)c3ccccc3)CC2)cc1	8.3%	6.9%	1.5%	-7.0%	-13.8%
Cc1ccc2c(=O)cc(C(=O)Nc3c(C(=O)c4ccccc4)oc4ccccc34)oc2c1	·	4.9%	1.7%	-9.1%	-0.2%
CCCNC(=O)C1CCC(Cn2c(=O)c3sccc3n(CC(=O)NCc3cccc(OC)c3OC)c2=O)CC1 (stereo unspecified)	·	-2.7%	4.11µM*	?	1.9%
O=[N+]([O-])c1cccc2c(N3CCOCC3)ccnc12	?	0.0%	14.6µM*	?	-6.6%
COCC(=O)Oc1cc(-c2ccc(C)cc2C)c(OC(=O)COC)c(-c2ccc(C)cc2C)c1	·	·	9.2µM*	10.3µM*	·
CCCCCc1ccc(OCCCC[n+]2cccc(C)c2)c(CCCCC)c1	-11.4%	·	1.16µM*	2.31µM*	-6.4%
Cc1ccc(CCNC(=O)c2c(C)oc3nc(C)nc(N4CCOCC4)c23)cc1	·	2.1%	?	?	-8.8%
Cc1cc(C(=O)Nc2ccc(Cl)cc2)c2ccccc2n1	1.2%	·	-7.7%	1.2%	0.8%
O=C(Nc1ccc2c(c1)OCO2)c1cc(-c2ccncc2)nc2ccccc12	-8.0%	5.0%	14.6µM*	?	10.6%
CCn1nc(NC(=O)c2ccccn2)c2cc3cccc(C)c3nc21	2.9%	0.0%	18.4µM*	?	-0.1%
Cc1ccc(Nc2nc3ccccc3n3cnnc23)cc1C	3.1%	·	?	5.4%	-12.1%
O=c1cc2ncc(-n3cc([N+](=O)[O-])cn3)cn2[nH]1	5.2%	8.91µM*	-6.8%	10.0%	-2.1%
C/C(=N/NC(=O)c1ccco1)c1cccc(NC(=O)c2ccc(C)o2)c1	-3.7%	5.3%	-7.1%	-11.9%	-27.6%
CC(C)C(=O)Nc1ccc2c(c1)nc(CCN1CCN(C)CC1)n2C	·	3.9%	-16.0%	-8.4%	0.3%
Cc1csc(SC(C)c2nc3scc(-c4ccccc4)c3c(=O)[nH]2)n1 (stereo unspecified)	11.3%	6.2%	20.6µM*	?	9.8%
O=C(Nc1ccccn1)c1ccc(Cl)s1	-16.7%	-0.6%	15.3%	5.3%	-37.8%
CC1C(c2ccccc2)=NNc2nc3c(c(=O)n(C)c(=O)n3C)n21 (stereo unspecified)	-8.6%	·	11.6µM*	?	1.7%
S=c1nc[nH]c2c1ncn2-c1ccccc1	1.5%	·	-2.2%	5.6%	·
CCOc1cccc2sc(=NC(=O)CCS(=O)(=O)c3ccc(F)cc3)n(C)c12	?	·	16.4µM*	?	·
SMILES	uPA surface inh	TDP1 inh	DT40 TDP1 no CPT	TDP1 cell CPT	miR-21 act
Cc1nc2ccc(NC(=O)c3ccc(Cl)c([N+](=O)[O-])c3)cc2s1	-4.8%	-0.6%	?	-22.0%	-16.7%
CC(C)C(C)/C=C/C(C)C1CCC2C3=CC=C4CC(O)CCC4(C)C3CCC21C (stereo unspecified)	·	-7.3%[56.1 µM]	-19.2%	-0.7%	·
CC(C)C(NC(=O)/C=C/c1cccc([N+](=O)[O-])c1)C(C)C	-0.6%	2.7%	?	-23.6%	-2.7%
CC(=O)c1ccc(NC(=O)Nc2cccnc2)cc1	-2.2%	3.4%	?	?	-30.4%
O=C(CN1CCN(C(c2ccccc2)c2ccccc2)CC1)N1N=CCC1c1ccccc1 (stereo unspecified)	0.7%	1.4%	-26.3%	-1.6%	-0.3%
CN(C(=O)COC(=O)/C=C/c1ccc(Cl)c(Cl)c1)c1c(N)n(Cc2ccccc2)c(=O)[nH]c1=O	-3.7%	0.2%	16.4µM*	9.2µM*	·
CCOc1cc(C=O)ccc1OCCCN1C(=O)NC(C)(C)C1=O	·	2.0%	13.8%	-17.7%	0.0%
COCCn1c(=NC(=O)CCS(=O)(=O)c2ccccc2)sc2c(OC)ccc(OC)c21	-6.6%	3.9%	?	?	-0.3%
CCOC(=O)C1CCCN(CC(=O)Nc2c(C(=O)OC)[nH]c3ccc(Cl)cc23)C1 (stereo unspecified)	-1.6%	4.8%	?	?	10.3%
CCOC(=O)c1ccccc1NC(=O)Cn1cnc2c(cnn2C(C)(C)C)c1=O	1.2%	5.2%	25.9µM*	?	-5.3%
CCCCC(=O)Nc1cccc(C(=O)Nc2ccccc2C(=O)O)c1	1.8%	2.6%	-29.4%	-4.3%	6.2%
O=C(Nc1ccnc(-c2cccnc2)n1)c1ccccc1Cl	0.6%	1.0%	?	-13.3%	-9.4%
COc1cc(/C=N/Nc2nc3ccccc3s2)ccc1OC(=O)c1ccccc1F	-12.8%	-5.4%	4.61µM*	6.51µM*	-57.7%
COc1cc2[nH]c(=O)n(CCC(=O)N3CC=C(c4ccccc4)CC3)c(=O)c2cc1OC	2.5%	4.7%	-3.1%	1.7%	-6.2%
O=C(Oc1ccc(OC(=O)N2CCCCC2)cc1)c1ccccc1	-9.2%	5.6%	0.0461µM*	?	-4.5%
O=[N+]([O-])c1ccc(-c2csc(COc3ccccc3)n2)cc1	·	·	-24.7%	-8.9%	·
CCOc1ccc(-c2nnc(SCC(=O)NCCC(C)C)nc2-c2ccc(OCC)c(OC)c2)cc1OC	·	-1.5%	?	14.6µM*	5.2%
COc1ccccc1N(CC(=O)NCCSc1ccccc1)S(=O)(=O)c1ccccc1	9.5%	·	18.4µM*	?	·
COc1cc2c(cc1OC)-c1cc(Nc3ccccc3C)nc(=O)n1CC2	-1.0%	·	-6.8%	-5.7%	-31.7%
O=C(NCc1cccs1)c1ccc(CSc2nc3cccnc3n2Cc2ccc(F)cc2)cc1	·	11.2%	?	?	11.0%
CCOC(=O)Nc1ccc2c(c1)C(=NNC(=S)NC)c1ccccc1-2	·	·	3.26µM*	4.61µM*	·
CCOC(=O)[C@H]1[C@H]2COc3cc(OC)ccc3[C@@H]2N2C(=O)N(c3ccc(Cl)cc3)C(=O)[C@@]12C	-12.4%	·	?	18.4µM*	8.9%
